Bioassay records (PubChem BioAssay)
Caspase-7 inhib: qHTS Assay for Allosteric/Competitive Inhibitors of Caspase-7; P55210; recombinant caspase-7, Ac-DEVD-AFC fluorescence rate; Potency, µM (doses to about 57.5 µM), for inactives: at the highest dose activity change, negative = inhibition, most hits filed as inhibitors; actives 0.02% (n = 75,000); AID 889, 2007; active means well fitted inhibition curve with a large enough effect in the main read-out, with a control signal flat, not every such curve was filed as active; inconclusive means small, poorly fitted or top-dose-only effect, or a change in a side signal; further: % of control where 0% means no effect
HEK293 cAMP cs: qHTS Assay for Agonists of the Thyroid Stimulating Hormone Receptor: Activators of Intracellular cAMP Concentrations in Parental HEK 293; parental HEK293 CNG cAMP sensor, membrane potential fluorescence; Potency, µM (highest dose often 57.1 µM), without a hit: top-dose activation, usual class: activators; actives 2.5% (n = 73,000); further: % of control where 0% means no effect; nearly all actives have a fitted effect of over 55% in size
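Parental HEK 293 cells stably expressing a cAMP-gated CNG channel were loaded with membrane potential dye containing 100 uM RO 20-1724 for 60 min. Compound added for 30 min; depolarization read as fluorescence intensity at 590 nm.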
Caspase-1 inhib: qHTS Assay for Allosteric/Competitive Inhibitors of Caspase-1. Potency, µM (series often up to 57.5 µM), for inactives: at the top dose activity change, negative = inhibition, hits mostly inhibitors. AID 900, 2007. Caspase-1 enzyme, Ac-WEHD-AFC fluorogenic rate. P29466. actives 0.03% (n = 75,000);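 further: plate controls were vehicle for no effect and no substrate for full effect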
TSHR ag: qHTS Assay for Agonists of the Thyroid Stimulating Hormone Receptor | Thyrotropin receptor (Homo sapiens), P16473 | HEK293-CNG-TSHR cells (CNG channel as cAMP sensor), membrane potential dye, cAMP | Potency, µM (titrated, usually from 57.1 µM), inactives show top-dose activation, usual class: activators | actives 0.48% (n = 73,000); active means well fitted activation curve with a large enough effect in the main read-out, with a control signal flat, not every such curve was filed as active; inconclusive means small, poorly fitted or top-dose-only effect, or a change in a side signal; inactive means no such curve, though single readings can be large or run the other way; % of control where 0% means no effect;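 further: the control signal comes from parental cells without the receptor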
Target sequence (P16473 whole entry, looked up): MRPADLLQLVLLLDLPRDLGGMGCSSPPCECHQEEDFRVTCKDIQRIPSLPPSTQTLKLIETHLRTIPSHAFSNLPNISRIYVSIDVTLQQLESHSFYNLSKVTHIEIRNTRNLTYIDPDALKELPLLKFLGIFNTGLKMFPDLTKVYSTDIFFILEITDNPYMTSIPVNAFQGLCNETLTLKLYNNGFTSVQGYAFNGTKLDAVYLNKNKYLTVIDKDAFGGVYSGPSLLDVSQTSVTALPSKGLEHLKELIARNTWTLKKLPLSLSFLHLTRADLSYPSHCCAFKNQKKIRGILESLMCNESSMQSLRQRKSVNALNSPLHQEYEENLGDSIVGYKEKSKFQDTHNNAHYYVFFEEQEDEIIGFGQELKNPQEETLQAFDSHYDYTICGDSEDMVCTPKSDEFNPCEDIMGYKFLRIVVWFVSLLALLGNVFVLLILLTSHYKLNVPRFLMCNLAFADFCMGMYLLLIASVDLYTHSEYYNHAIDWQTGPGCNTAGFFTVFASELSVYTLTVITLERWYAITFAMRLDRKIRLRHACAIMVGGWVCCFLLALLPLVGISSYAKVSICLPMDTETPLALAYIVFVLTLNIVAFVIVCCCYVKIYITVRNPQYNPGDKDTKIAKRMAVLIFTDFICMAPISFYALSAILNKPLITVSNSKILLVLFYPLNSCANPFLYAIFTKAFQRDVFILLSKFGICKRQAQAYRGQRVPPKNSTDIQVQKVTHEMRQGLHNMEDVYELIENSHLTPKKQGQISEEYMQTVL
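HEK 293 cells stably expressing TSHR and a cAMP-gated CNG channel; parental CNG-only cells as counterscreen. Cells preloaded 60 min with membrane potential dye plus 100 uM RO 20-1724, then compound 30 min; fluorescence read at 590 nm.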
Bst PK mod: Pyruvate Kinase. purified pyruvate kinase, luminescence ATP production; ribose 5-phosphate activator present at AC10. Potency, µM. actives 1.2% (n = 51,000); in the data active means potency below about 11 µM; inconclusive means mostly about 12 µM to 25 µM;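 the screen sought inhibitors and activators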;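 further: scaled between full activation by ribose 5 phosphate and full inhibition by luteolin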
GBA activity: Glucocerebrosidase; Lysosomal acid glucosylceramidase (Homo sapiens), P04062; purified enzyme, resorufin glucoside fluorescence (screen aimed at inhibitors), 20 min; Potency, µM; actives 1.1% (n = 48,000); AID 360, 2006; in the data active means potency below about 15 µM; inconclusive means mostly about 16 µM to 33 µM;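 further: the screen sought inhibitors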
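Compounds titrated against 0.2 nM normal enzyme, 30 uM resorufin beta-D-glucopyranoside substrate, citrate/phosphate buffer with taurocholate and tween-20, pH 5.9. Reaction ran 20 min at room temperature; fluorescence (Ex 548/Em 600) gave AC50.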
The depositor's hits bear a star; i = inactive; ? = inconclusive; · = no result shown; ! = repeats disagree; [ ] = dose if it differs, or a comment. The list is not random: actives were taken first. Their share in the collection is about 4%. Unless noted, the call rests on the fitted dose curve; in most records, active means well fitted curve in the direction sought with a large enough effect; inconclusive means small, poorly fitted or top-dose-only effect, or another doubt; inactive means no such curve, though single readings can be large; an effect the other way counts as inactive or inconclusive. Potency means the concentration at half of the fitted maximal effect.

SMILES | Caspase-7 inhib | HEK293 cAMP cs | Caspase-1 inhib | TSHR ag | Bst PK mod | GBA activity
COc1ccccc1N1CCN(CCCNc2c(C)c(=O)n(C)c(=O)n2C)CC1 | 0% | 4% | 2% | 10% | · | ·
COc1ccc2c(C)cc(SCC#N)nc2c1 | -5% | 32µM* | -6% | ? | i | >77
O=c1c(-c2ccc(Cl)cc2)nc2cnc(N3CCOCC3)nc2n1-c1ccccc1 | ? | 7% | · | -2% | · | ·
COc1cccc(-c2nc(NC3CCNCC3)c3ccccc3n2)c1 | 0% | -33% | -3% | ? | · | ·
CC(C)n1c(CNC(=O)c2ccccc2)nc2ccccc21 | 0% | -2% | 3% | 3%[11.4 µM] | >57 | 8.4*
COc1cc(OC)c(/C=C2/C(=O)Nc3ccccc32)c(OC)c1 | 0% | -6% | -3% | 15% | · | ·
O=C(CCN1C(=O)c2ccccc2C1=O)N1CCN(C(=O)c2ccccc2)CC1 | 1% | 28% | -2% | 25µM* | >57 | >77
Cc1nc(NCc2ccccc2)c2nc(-c3ccccc3)n(CCN(C)C)c2n1 | -2% | ? | 1% | ? | · | ·
CCCC(OC(=O)CN1C(=O)COc2ccccc21)C(=O)NC1CCCC1 (stereo unspecified) | 2% | 0.79µM* | 0% | ? | >57 | >77
Cc1cc(C)c2c(SCc3ccc(Cl)cc3Cl)nc(N)nc2n1 | -3%[11.5 µM] | 7%[11.4 µM] | -2%[11.5 µM] | 8%[11.4 µM] | · | ·
COc1ccc2[nH]c(=O)c(C(c3nnnn3CC3CCCO3)N3CCc4ccccc4C3)cc2c1 (stereo unspecified) | -6% | 4% | -7% | 8% | >57 | 14*
O=C(/C=C\C=C/c1ccc2c(c1)OCO2)N1CCCCC1 | -5%[25.7 µM] | ? | 0%[25.7 µM] | ? | · | ·
CCc1c(C#N)c(SCc2c(C)noc2C)nc2c1C(=O)CC(C)(C)C2 | -1% | 13µM* | -2% | ? | >57 | >77
c1ccc(C2=NN[C@@H]3c4ccccc4-c4ccccc4N3C2)cc1 | 1%[11.5 µM] | 5%[11.4 µM] | 2%[11.5 µM] | -1%[11.4 µM] | · | ·
O=C(CN1CCN(Cc2ccccc2)CC1)N1CCCc2c1c(=O)oc1ccc(O)cc21 | 5% | -15% | -2% | -21% | >57 | 14*
Cc1ccc(OCc2nnc(SCC(=O)Nc3sc(C)c(C)c3C#N)n2C)cc1 | 0% | ? | 0% | ? | >57 | >77
CCC[C@@H]1C[C@@]1(CCC)C(NC(=O)c1ccco1)c1ccc(Cl)cc1 (stereo partly specified) | -4% | 10µM* | -3% | ? | · | ·
Cc1cccc(C)c1OCC(=O)Nc1cccc(-c2nnc(-c3ccccc3)o2)c1 | · | · | · | · | >26 | ·
CC1=C(C(=O)OCc2ccc3c(c2)OCO3)C(c2ccc(F)cc2)NC(=O)N1 (stereo unspecified) | -1% | ? | -4% | ? | >57 | >77
CC(C)c1ccc(S(=O)(=O)N2CCN(C(=O)c3cccc(F)c3)CC2)cc1 | -4% | 20µM* | 0% | ? | >57 | 15*
O=C(Nc1cccc(C(F)(F)F)c1)c1cc(-c2cccs2)on1 | 1% | 15% | 0% | -1% | >57 | 4.8*
Cc1ccc(N(Cc2ccco2)C(=O)c2cccc(S(=O)(=O)N(C)C)c2)cc1 | -3% | 20% | 0% | 20µM* | >57 | ·
O=C(Oc1ccccc1)N1CCC2(CC1)CCN(c1ccncc1)CC2 | 0% | 7.9µM* | -1% | ? | · | ·
COc1ccccc1-c1nnc(Nc2nc3c(OC)cccc3s2)o1 | -5% | 11% | 1% | 9% | >57 | >77
CCCn1c(C)nc2c(c1=O)c1nc3ccccc3nc1n2CCC1=CCCCC1 | ? | 20µM* | · | ? | >57 | >77
SMILES | Caspase-7 inhib | HEK293 cAMP cs | Caspase-1 inhib | TSHR ag | Bst PK mod | GBA activity
COc1ccc2c(c1)c(=O)c(Br)c(C)n2Cc1ccccc1 | -1% | 32µM* | -2% | ? | · | ·
CS[C@]12C(=O)C[C@]3(C)[C@@H](CC[C@@]3(O)C(=O)CO)[C@@H]1CCC1=CC(=O)CC[C@]12C | -2%[11.5 µM] | -5%[11.4 µM] | -2%[11.5 µM] | -4%[11.4 µM] | · | ·
c1ccc(N2CCN(c3ncnc4c3oc3ccccc34)CC2)cc1 | -10% | 20µM* | -8% | ? | · | ·
Cc1cc(/C=c2/sc3nc4ccccc4n3c2=O)c(C)n1-c1ccccn1 | · | · | · | · | 0.84* | ·
O=C(O)CCc1ccc(-c2ccc(Br)cc2)n1Cc1ccco1 | -16% | 5% | -9% | 2% | >57 | >77
CCCC(c1nnnn1C1CCCC1)N1CCN(C(=O)c2ccco2)CC1 (stereo unspecified) | 1% | 16µM* | 1% | ? | >57 | >77
N=c1nc(N)nc2n1NC(c1ccc(F)cc1)=CS2 | 1% | -11% | -1% | -8% | 3.6* | >77
COc1ccccc1N/C(N)=N/c1nc(CSc2ccc(C)cc2)cc(=O)[nH]1 | -5% | 29% | -3% | 17% | >57 | ·
CCOC(=O)CCN1C(=O)[C@H]2[C@H]3[C@H](O)[C@H](O)C/C(=N/OCC(C)C)[C@@H]3CC[C@@H]2C1=O | 3%[11.5 µM] | 0%[11.4 µM] | 0%[11.5 µM] | 1%[11.4 µM] | · | ·
O=C(Nc1ccc(NC(=O)C2CCCCC2)cn1)c1ccco1 | 2% | 0% | -2% | 3% | i | 9.8*
CNC(=O)[C@H](C)[C@H]1C[C@]1(C)[C@H](NC(=O)OCc1ccccc1)c1ccccc1 | -1% | 6.3µM* | -2% | ? | · | ·
Cc1cc(-c2ccccc2)nc(N2CCN(c3ccccn3)CC2)n1 | -5% | ? | -2% | ? | >57 | ·
c1ccc(OCCSc2nnc3sc4ccccc4n23)cc1 | -1% | ? | 1% | ? | ? | >77
Cc1cc(N2CCN(C)CC2)nc2ccc(NC(=O)c3ccc4c(c3)OCO4)cc12 | 2% | 1% | -5% | 1%[11.4 µM] | · | 1.1*
Cc1ccc(Cn2nnc3c(=O)[nH]c(C4CCN(S(=O)(=O)c5cc(C)ccc5C)CC4)nc32)cc1 | -2% | -2% | -7% | 2%[11.4 µM] | >57 | ?
COC(=O)c1cn(NC(=O)c2ccncc2)c(=O)c2ccccc12 | 1% | 7% | 0% | 1% | >57 | >77
Cc1csc(NC(=O)CSc2nc(C)cs2)n1 | -1% | 9% | -2% | -2% | >57 | >77
O=C1c2ccccc2C(=O)N1Cc1nn2c(-c3ccc(Cl)cc3)nnc2s1 | 0% | 18% | -2% | 16% | >57 | 7.8*
O=C(c1cc(-c2ccc(Cl)cc2)on1)N1CCOCC1 | -1% | -4% | 1% | -6% | · | >77
Oc1ccc([C@@H]2CNCc3sccc32)cc1O | 0% | 32µM* | -1% | ? | · | ·
CCOC(=O)c1cnc(-n2nc(C)cc2C)nc1NCCc1ccccc1 | -5% | 25µM* | -4% | ? | ? | >77
CCCOc1ccc2ccccc2c1/C=N/n1c(C)nnc1-n1nc(C)cc1C | -5% | 4µM* | -4% | ? | · | ·
